# Measured values taken from PubChem BioAssay (NCATS).
# Records with an inconclusive call do not appear. Entries that show only a call come without a potency. The source made the active and inactive calls. Unless noted, calls come from the whole dose curve.
# Assays:
# [1] = biological target: Bile acid receptor (Homo sapiens) (UniProt Q96RI1); assay: qHTS assay for small molecule agonists of farnesoid X receptor signaling (AID 588527); details: HEK293T FXR-UAS-bla, beta-lactamase ratio, 16 h; activation: stronger effect = higher value; note: series mostly up to about 77 µM
# Chain of Bile acid receptor (Homo sapiens) (Q96RI1 whole entry, looked up): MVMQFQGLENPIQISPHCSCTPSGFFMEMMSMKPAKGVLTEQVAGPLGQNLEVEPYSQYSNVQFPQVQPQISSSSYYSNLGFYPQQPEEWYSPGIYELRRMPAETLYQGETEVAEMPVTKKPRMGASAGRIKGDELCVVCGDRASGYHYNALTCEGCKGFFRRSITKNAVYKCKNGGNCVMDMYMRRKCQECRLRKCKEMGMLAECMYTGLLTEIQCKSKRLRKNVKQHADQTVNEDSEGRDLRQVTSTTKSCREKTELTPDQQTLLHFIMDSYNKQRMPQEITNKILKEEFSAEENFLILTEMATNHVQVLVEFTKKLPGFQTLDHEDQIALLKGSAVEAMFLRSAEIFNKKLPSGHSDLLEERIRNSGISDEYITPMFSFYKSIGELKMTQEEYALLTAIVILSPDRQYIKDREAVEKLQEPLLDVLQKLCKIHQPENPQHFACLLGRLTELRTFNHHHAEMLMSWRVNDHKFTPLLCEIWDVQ
# Summary of the method: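 Quantitative HTS used FXR-UAS-bla HEK293T cells with 16 h compound incubation at 37 C. EC50 values came from concentration-response curves normalized to chenodeoxycholic acid.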
# [2] = biological target: Peroxisome proliferator-activated receptor delta (Homo sapiens) (UniProt Q03181); assay: qHTS assay for small molecule agonists of peroxisome proliferator-activated receptor delta signaling (AID 588534)
# Chain of Peroxisome proliferator-activated receptor delta (Homo sapiens) (Q03181 whole entry, looked up): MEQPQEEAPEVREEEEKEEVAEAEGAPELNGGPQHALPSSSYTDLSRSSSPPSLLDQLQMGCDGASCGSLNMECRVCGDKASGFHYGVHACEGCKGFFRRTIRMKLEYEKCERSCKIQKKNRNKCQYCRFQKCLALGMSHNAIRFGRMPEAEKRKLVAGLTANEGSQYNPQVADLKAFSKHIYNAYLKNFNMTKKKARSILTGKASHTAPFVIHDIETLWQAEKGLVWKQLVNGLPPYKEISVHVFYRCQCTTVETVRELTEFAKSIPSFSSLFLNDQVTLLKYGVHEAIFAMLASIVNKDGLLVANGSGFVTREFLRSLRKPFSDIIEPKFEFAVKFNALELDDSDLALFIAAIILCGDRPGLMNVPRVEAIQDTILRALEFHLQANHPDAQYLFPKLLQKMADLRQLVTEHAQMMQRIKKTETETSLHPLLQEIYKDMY
# Summary of the method: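 Titration series tested in agonist mode on beta-lactamase reporter cells; 18 hrs at 37 C after a 5 hr pre-incubation. Readout: CCF4 fluorescence, 2 hrs RT. Hill equation gives EC50 and maximal response.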
# [3] = qHTS for Inhibitors of the Functional Ribonucleoprotein Complex (vRNP) of Lassa (LASV) Arenavirus: LASV Primary Screen - GLuc reporter signal (AID 1347082; calls by dose curve; tested in HEK293 reporter line; note: series mostly up to about 57 µM; nearly all actives have a fitted effect of over 60% in size)
# [4] = qHTS for Inhibitors of the Functional Ribonucleoprotein Complex (vRNP) of Lassa (LASV) Arenavirus: Viability assay - alamar blue signal for LASV Primary Screen (AID 1347083; calls by dose curve; tested in HEK293 reporter line; note: series mostly up to about 57 µM; nearly all actives have a fitted effect of over 80% in size)
# [5] = qHTS for Inhibitors of the Functional Ribonucleoprotein Complex (vRNP) of Lymphocytic Choriomeningitis Arenaviruses (LCMV): Viability assay - alamar blue signal for LCMV Primary Screen (AID 1347085; calls by dose curve; tested in HEK293 reporter line; note: series mostly up to about 57 µM; nearly all actives have a fitted effect of over 80% in size)
# [6] = biological target: Nucleoprotein (Lymphocytic choriomeningitis virus (strain Armstrong)) (UniProt P09992); assay: qHTS for Inhibitors of the Functional Ribonucleoprotein Complex (vRNP) of Lymphocytic Choriomeningitis Arenaviruses (LCMV): LCMV Primary Screen - GLuc reporter signal (AID 1347086); note: series mostly up to about 57 µM; nearly all actives have a fitted effect of over 70% in size
# Chain of Nucleoprotein (Lymphocytic choriomeningitis virus (strain Armstrong)) (P09992 whole entry, looked up): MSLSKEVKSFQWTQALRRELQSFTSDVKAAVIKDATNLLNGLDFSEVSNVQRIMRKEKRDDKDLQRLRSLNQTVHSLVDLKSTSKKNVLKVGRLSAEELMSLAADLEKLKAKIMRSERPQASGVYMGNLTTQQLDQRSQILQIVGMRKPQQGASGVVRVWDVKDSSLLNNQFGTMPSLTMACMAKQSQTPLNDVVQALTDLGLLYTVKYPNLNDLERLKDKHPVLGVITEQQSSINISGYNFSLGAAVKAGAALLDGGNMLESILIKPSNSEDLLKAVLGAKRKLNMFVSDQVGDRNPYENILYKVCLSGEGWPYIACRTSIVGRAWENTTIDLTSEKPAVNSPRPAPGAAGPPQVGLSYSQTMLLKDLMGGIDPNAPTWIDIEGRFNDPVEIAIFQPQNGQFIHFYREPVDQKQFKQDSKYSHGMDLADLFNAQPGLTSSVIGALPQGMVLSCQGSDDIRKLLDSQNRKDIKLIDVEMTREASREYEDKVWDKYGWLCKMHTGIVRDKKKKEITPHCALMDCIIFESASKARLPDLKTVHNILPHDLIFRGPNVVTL
# [7] = biological target: Alpha-galactosidase (Coffea arabica) (UniProt Q42656); assay: Counterscreen for Glucocerebrosidase Inhibitors: qHTS Assay for Coffee Bean alpha-Galactosidase at pH 4.5 (AID 957; active = well fitted curve in the direction sought with a large enough effect; an effect the other way counts as inactive or inconclusive; note: series mostly up to about 77 µM)
# Chain of Alpha-galactosidase (Coffea arabica) (Q42656 whole entry, looked up): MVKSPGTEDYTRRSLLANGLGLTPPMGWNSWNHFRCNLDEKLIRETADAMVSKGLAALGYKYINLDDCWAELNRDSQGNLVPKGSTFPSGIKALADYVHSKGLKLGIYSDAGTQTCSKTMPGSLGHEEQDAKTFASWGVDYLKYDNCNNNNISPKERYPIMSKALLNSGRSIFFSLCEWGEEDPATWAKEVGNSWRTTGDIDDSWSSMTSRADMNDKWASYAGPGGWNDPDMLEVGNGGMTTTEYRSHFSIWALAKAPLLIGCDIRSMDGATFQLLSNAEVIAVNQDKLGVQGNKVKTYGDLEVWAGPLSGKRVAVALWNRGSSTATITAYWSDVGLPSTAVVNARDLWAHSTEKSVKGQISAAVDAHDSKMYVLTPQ
# Summary of the method: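 Fluorogenic read-out: 4-methylumbelliferone at Ex 365/Em 440 nm after NaOH/glycine stop (pH 10). Enzyme 2 nM, 4-MU-alpha-galactoside 80 uM, citrate buffer pH 4.5, 20 min RT; normalized to no-enzyme and enzyme controls.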
# [8] = biological target: Alpha-galactosidase (Coffea arabica) (UniProt Q42656); assay: Counterscreen for Glucocerebrosidase Inhibitors: qHTS Assay for Coffee Bean alpha-Galactosidase at pH 5.9 (AID 998; active = well fitted curve in the direction sought with a large enough effect; an effect the other way counts as inactive or inconclusive)
# Summary of the method: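 In 50 mM citric acid pH 5.9 with 0.005% Tween-20, coffee bean enzyme hydrolyses 80 uM 4-MU alpha-D-galactopyranoside over 20 min at RT. Activity is normalized to controls; AC50 comes from Hill-modelled concentration-response data.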
# [9] = Inducers of the Endoplasmic Reticulum Stress Response (ERSR) in human glioma: Validation (AID 504836; active = well fitted curve in the direction sought with a large enough effect; an effect the other way counts as inactive or inconclusive)
# Summary of the method: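 Stably transfected U87-MG human glioma cells carrying a GRP78-based luminescent sensor were seeded at 1000 cells/well, pin-dosed with compounds and incubated 16 h. Luciferase reagent was then added, and end-point luminescence was read after 10 min at room temperature.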
# [10] = biological target: Androgen receptor (Homo sapiens) (UniProt P10275); assay: qHTS assay for small molecule agonists of androgen receptor signaling (AID 588515; active = well fitted curve in the direction sought with a large enough effect in the signal ratio, with a control signal flat; the % refers to the signal ratio); details: AR-UAS-bla HEK293, beta-lactamase ratio, agonist 16 h; stronger effect = higher value
# Chain of Androgen receptor (Homo sapiens) (P10275 whole entry, looked up): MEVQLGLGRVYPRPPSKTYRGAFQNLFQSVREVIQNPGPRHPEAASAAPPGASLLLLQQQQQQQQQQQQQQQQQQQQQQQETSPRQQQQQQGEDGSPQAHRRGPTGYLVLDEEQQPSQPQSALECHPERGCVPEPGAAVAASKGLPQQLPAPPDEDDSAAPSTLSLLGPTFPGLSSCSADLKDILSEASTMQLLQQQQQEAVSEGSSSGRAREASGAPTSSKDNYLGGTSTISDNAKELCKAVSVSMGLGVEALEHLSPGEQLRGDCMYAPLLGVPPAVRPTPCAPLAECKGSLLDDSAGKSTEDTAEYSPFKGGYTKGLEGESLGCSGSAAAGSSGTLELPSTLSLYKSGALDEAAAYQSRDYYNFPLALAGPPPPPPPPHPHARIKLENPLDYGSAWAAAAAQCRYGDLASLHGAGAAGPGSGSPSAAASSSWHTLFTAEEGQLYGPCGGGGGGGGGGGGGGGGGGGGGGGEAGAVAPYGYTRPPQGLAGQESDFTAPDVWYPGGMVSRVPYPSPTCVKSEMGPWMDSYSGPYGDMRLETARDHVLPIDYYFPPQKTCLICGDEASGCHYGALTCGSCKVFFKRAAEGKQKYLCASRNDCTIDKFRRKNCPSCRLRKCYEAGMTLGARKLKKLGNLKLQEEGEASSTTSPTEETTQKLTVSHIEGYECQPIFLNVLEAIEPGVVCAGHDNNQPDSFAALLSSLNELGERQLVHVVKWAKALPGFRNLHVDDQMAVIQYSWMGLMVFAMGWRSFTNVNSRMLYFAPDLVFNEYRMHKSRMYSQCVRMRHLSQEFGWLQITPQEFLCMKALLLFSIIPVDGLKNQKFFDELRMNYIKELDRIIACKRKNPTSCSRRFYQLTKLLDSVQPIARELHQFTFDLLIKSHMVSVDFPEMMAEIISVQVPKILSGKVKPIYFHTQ
# Summary of the method: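 Stimulation of an AR-responsive β-lactamase reporter in GripTite HEK293 cells was measured after 16 h compound exposure at 37 °C, via CCF4 fluorescence after 2 h RT. EC50 from Hill fits, normalized to R1881 at 30 nM.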
# [11] = biological target: Androgen receptor (Homo sapiens) (UniProt P10275); assay: qHTS assay for small molecule antagonists of androgen receptor signaling (AID 588516; active = well fitted curve in the direction sought with a large enough effect in the signal ratio, with a control signal flat, not every such curve was filed as active; the % refers to the signal ratio)
# Summary of the method: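 AR-UAS-bla GripTite HEK 293 cells (2000/well) treated with compound titrations plus 10 nM R1881 for 16 h at 37C. Beta-lactamase read by CCF4 FRET (460/530 nm); IC50 from Hill fits, normalized to R1881 and DMSO control wells.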
# [12] = biological target: Bile acid receptor (Homo sapiens) (UniProt Q96RI1); assay: qHTS assay for small molecule antagonists of farnesoid X receptor signaling (AID 588526)
# Summary of the method: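 Concentration-response titrations were fitted to the Hill equation for half-maximal inhibition and maximal response, with data normalised to 50 uM chenodeoxycholic acid and DMSO control wells. Cells: FXR-UAS-bla HEK293T, dialyzed FBS.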
# [13] = qHTS assay for small molecule antagonists of peroxisome proliferator-activated receptor delta signaling (AID 588535; active = well fitted inhibition curve with a large enough effect in the signal ratio, with a control signal flat, not every such curve was filed as active; the % refers to the signal ratio;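 for max response: cells co-treated with a PPAR-delta agonist as stimulator during compound exposure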); details: HEK293T PPARd-UAS-bla, beta-lactamase FRET ratio, 18 h; 460 nm channel
# Summary of the method: (§1)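 Compounds tested in titration on PPAR-delta-UAS-bla HEK293T cells grown in charcoal/dextran-stripped serum (2%); beta-lactamase activity read via CCF4 emission at 460 and 530 nm.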
# [14] = biological target: Peroxisome proliferator-activated receptor delta (Homo sapiens) (UniProt Q03181); assay: as above
# Summary of the method: as §1
# [15] = biological target: Peroxisome proliferator-activated receptor gamma (Homo sapiens) (UniProt P37231); assay: qHTS assay for small molecule agonists of peroxisome proliferator-activated receptor gamma signaling (AID 588536; active = well fitted curve in the direction sought with a large enough effect in the signal ratio, with a control signal flat, not every such curve was filed as active; the % refers to the signal ratio)
# Summary of the method: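 Using GeneBLAzer HEK293 cells, response was quantified by CCF4 fluorescence and normalized between basal DMSO (0%) and rosiglitazone 2 uM (100%); curves yielded half-maximal stimulation concentration and efficacy.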
# [16] = biological target: Vitamin D3 receptor (Homo sapiens) (UniProt P11473); assay: qHTS assay for small molecule antagonists of vitamin D receptor signaling (AID 588541);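 note: receptor activated by calcitriol during compound treatment; series mostly up to about 77 µM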
# Chain of Vitamin D3 receptor (Homo sapiens) (P11473 whole entry, looked up): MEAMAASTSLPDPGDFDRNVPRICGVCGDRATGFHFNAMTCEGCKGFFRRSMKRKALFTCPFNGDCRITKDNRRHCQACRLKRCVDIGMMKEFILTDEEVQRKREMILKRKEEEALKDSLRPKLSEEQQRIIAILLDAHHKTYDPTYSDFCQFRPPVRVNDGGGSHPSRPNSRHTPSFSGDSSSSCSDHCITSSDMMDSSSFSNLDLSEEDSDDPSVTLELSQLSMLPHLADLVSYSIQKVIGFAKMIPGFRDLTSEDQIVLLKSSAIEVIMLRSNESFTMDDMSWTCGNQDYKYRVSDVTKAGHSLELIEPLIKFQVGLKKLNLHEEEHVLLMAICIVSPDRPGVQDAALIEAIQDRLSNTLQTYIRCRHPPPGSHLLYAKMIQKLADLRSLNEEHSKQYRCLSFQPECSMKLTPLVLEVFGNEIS
# Summary of the method: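 VDR-UAS-bla HEK293T cells (2000/well, 2% charcoal-stripped FBS) were treated with titrated compounds plus 1-alpha,25-dihydroxyvitamin D3 (50 nM or 3 nM final) for 16 h at 37 C. CCF4 beta-lactamase fluorescence was read; Hill fits gave IC50.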
# [17] = biological target: Vitamin D3 receptor (Homo sapiens) (UniProt P11473); assay: qHTS assay for small molecule agonists of vitamin D receptor signaling (AID 588543)
# Summary of the method: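 VDR-UAS-bla HEK293T cells, 2000/well, 2% charcoal-stripped FBS; compound titration 16 h at 37 C; CCF4 beta-lactamase ratio read. Normalized to 50 nM 1-alpha,25-dihydroxyvitamin D3 (100%) and DMSO; Hill fit gives EC50, efficacy.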
# [18] = qHTS assay for small molecule agonists of retinoid X receptor alpha signaling (AID 588544); details: HEK293T RXRa-UAS-bla, beta-lactamase reporter, 18 h; 530 nm emission
# [19] = biological target: Retinoic acid receptor RXR-alpha (Homo sapiens) (UniProt P19793); assay: as above
# Chain of Retinoic acid receptor RXR-alpha (Homo sapiens) (P19793 whole entry, looked up): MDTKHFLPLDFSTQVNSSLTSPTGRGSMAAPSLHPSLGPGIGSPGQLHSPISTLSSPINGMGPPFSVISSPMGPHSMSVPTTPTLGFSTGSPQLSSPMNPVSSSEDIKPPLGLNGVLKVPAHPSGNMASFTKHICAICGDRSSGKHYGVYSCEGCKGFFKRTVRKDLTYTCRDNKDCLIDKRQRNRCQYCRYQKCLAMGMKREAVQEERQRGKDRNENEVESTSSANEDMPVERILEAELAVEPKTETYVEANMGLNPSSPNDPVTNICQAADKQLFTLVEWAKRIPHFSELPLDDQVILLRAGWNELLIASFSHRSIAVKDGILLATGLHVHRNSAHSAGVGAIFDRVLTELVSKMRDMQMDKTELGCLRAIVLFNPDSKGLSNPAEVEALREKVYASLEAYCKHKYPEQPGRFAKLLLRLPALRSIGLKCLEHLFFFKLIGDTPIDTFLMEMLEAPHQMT
# [20] = biological target: Thyroid hormone receptor beta (Homo sapiens) (UniProt P10828); assay: qHTS assay for small molecule agonists of thyroid hormone receptor beta signaling (AID 588545)
# Chain of Thyroid hormone receptor beta (Homo sapiens) (P10828 whole entry, looked up): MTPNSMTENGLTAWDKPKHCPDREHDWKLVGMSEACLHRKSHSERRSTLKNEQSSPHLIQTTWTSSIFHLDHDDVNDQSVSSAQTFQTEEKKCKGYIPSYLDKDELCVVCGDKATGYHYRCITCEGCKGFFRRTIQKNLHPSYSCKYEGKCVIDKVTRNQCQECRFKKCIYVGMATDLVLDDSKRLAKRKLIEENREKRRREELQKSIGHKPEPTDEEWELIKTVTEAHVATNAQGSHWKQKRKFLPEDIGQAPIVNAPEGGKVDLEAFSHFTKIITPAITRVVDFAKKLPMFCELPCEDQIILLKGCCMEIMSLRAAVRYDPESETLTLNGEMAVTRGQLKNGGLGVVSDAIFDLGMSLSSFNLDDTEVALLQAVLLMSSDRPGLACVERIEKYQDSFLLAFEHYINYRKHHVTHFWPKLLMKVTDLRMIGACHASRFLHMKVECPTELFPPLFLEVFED
# Summary of the method: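 TR-UAS-bla GripTite HEK 293 cells (2500/well, medium with 2% charcoal/dextran FBS) were treated in agonist mode for 18 h at 37 C, titrated. Beta-lactamase was read by CCF4 ratio after 2 h; normalized to 10 nM T3 (100%) and DMSO, Hill-fitted for EC50 and efficacy.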
# [21] = qHTS assay for small molecule antagonists of retinoid X receptor alpha signaling (AID 588546; active = well fitted inhibition curve with a large enough effect in the signal ratio, with a control signal flat, not every such curve was filed as active; the % refers to the signal ratio;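 note: cells stimulated with 9-cis-retinoic acid as agonist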); details: HEK293T RXRa-UAS-bla, beta-lactamase ratio, antagonist mode; measured here: W530 green channel, cytotoxicity proxy
# Summary of the method: (§2)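 Beta-lactamase reporter inhibition, read as CCF4 fluorescence ratio (ex 405, em 460/530 nm) after 2 h at RT. HEK293T UAS-bla cells, 2500/well, were stimulated with 9-cis-RA at 500 or 100 nM final alongside test compound for 18 h at 37 C.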
# [22] = biological target: Retinoic acid receptor RXR-alpha (Homo sapiens) (UniProt P19793); assay: as above; details: HEK293T RXRa-UAS-bla, beta-lactamase ratio, antagonist mode
# Summary of the method: as §2
# [23] = biological target: Thyroid hormone receptor beta (Homo sapiens) (UniProt P10828); assay: qHTS assay for small molecule antagonists of thyroid hormone receptor beta signaling (AID 588547; active = well fitted inhibition curve with a large enough effect in the signal ratio, with a control signal flat, not every such curve was filed as active; the % refers to the signal ratio;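 note: cells stimulated with 0.4 nM T3 agonist during compound exposure; series mostly up to about 77 µM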); details: TR-UAS-bla HEK293, beta-lactamase ratio, antagonist mode, 18 h
# Summary of the method: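 TR-UAS-bla GripTite HEK293 cells in 2% charcoal/dextran FBS medium were preincubated 4 h at 37 C, given compound (0.59 nM to 92 uM) plus 0.4 nM T3 (final) for 18 h, then CCF4 for 2 h at RT; Hill fit gave IC50.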
# [24] = qHTS assay for small molecule agonists of the antioxidant response element (ARE) signaling pathway (AID 651741; active = well fitted activation curve with a large enough effect in the signal ratio; the % refers to the signal ratio)
# Summary of the method: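 Beta-lactamase reporter expression driven by the antioxidant response element in HepG2 cells was detected by fluorescence with LiveBLAzer B/G FRET substrate (2 h, room temperature) following 16 h compound treatment at 37 C.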
# [25] = qHTS assay for environmental chemicals that activate the Aryl hydrocarbon Receptor (AhR) signaling pathway (AID 651777; active = well fitted curve in the direction sought with a large enough effect; an effect the other way counts as inactive or inconclusive; note: nearly all actives have a fitted effect of over 15% in size); details: 1A2-DRE human hepatoma cells, luciferase, 24 h; activation: stronger effect = higher value
# Summary of the method: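 Luminescence read-out: One-Glo added for 30 min at RT after 24 hr compound treatment (37 C, 5% CO2) of human hepatoma cells expressing a DRE/CYP1A2 promoter–luciferase reporter; increased signal indicates AhR activation.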
# [26] = biological target: Peroxisome proliferator-activated receptor alpha (Homo sapiens) (UniProt Q07869); assay: qHTS assay for small molecule agonists of the peroxisome proliferator-activated receptor alpha (PPARalpha) signaling pathway (AID 651778; active = well fitted curve in the direction sought with a large enough effect; an effect the other way counts as inactive or inconclusive); details: PathHunter PPARalpha complementation, chemiluminescence, 6 h; stronger effect = higher value
# Summary of the method: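 Cells plated at 2,000/well and held overnight at 37 C, 5% CO2, then compound added by pin tool for 6 hr; after PathHunter detection reagent and 60 min at room temperature, chemiluminescence from enzyme complementation was read.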
# [27] = qHTS assay for small molecule agonists of the antioxidant response element (ARE) signaling pathway measured by Nrf2-dependant transcriptional activity (AID 720636; active = well fitted curve in the direction sought with a large enough effect in the repeat runs; an effect the other way counts as inactive or inconclusive)
# Summary of the method: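 HepG2 ARE-luc reporter line, 1% dialyzed FBS; 6 hr attachment at 37 C, compound pinned in, 16 hr at 37 C/5% CO2; ONE-Glo, 30 min RT, luminescence read.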
# [28] = qHTS assay for small molecule agonists of the antioxidant response element (ARE) signaling pathway measured by Nrf2-dependant transcriptional activity - cell viability counter screen (AID 720653; active = well fitted curve in the direction sought with a large enough effect in the repeat runs; an effect the other way counts as inactive or inconclusive); details: ARE-bla HepG2 viability, CellTiter-Glo ATP luminescence, 16 h; max response: stronger effect = lower value
# Summary of the method: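 ARE-bla HepG2 cells (2,000/well) rested 5 hrs at 37C/5% CO2, then exposed to compounds in DMSO for 16 hrs. Viability was read in the same wells as intracellular ATP by luminescence, 30 min at room temperature after reagent addition.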
# [29] = qHTS assay for cell viability of HEK293 cells (AID 743288; active = well fitted curve in the direction sought with a large enough effect; an effect the other way counts as inactive or inconclusive; note: nearly all actives have a fitted effect of over 50% in size); details: ATP luminescence (CellTiter-Glo), 18 h; max response: stronger effect = lower value
# Summary of the method: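 Steps: plate 2,000 parental HEK293 cells per well; incubate ≥5 h, 37 C; add compounds in DMSO; incubate 18 h, 37 C; add CellTiter-Glo; wait 30 min at room temperature; read luminescence.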
# [30] = qHTS assay for cell viability of the p53RE-bla HCT-116 cell line (AID 743292; active = well fitted curve in the direction sought with a large enough effect; an effect the other way counts as inactive or inconclusive; note: nearly all actives have a fitted effect of over 55% in size)
# Summary of the method: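 Luminescent ATP quantitation (CellTiter-Glo) served as the viability read-out; reagent was added after 16 h compound exposure at 37 C and read after 30 min at room temperature. Cells: p53RE-bla HCT-116, 4,000 per well.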
# [31] = biological target: Nuclear receptor subfamily 1 group I member 2 (Rattus norvegicus) (UniProt Q9R1A7); assay: qHTS assay for small molecule activators of the rat pregnane X receptor (rPXR) signaling pathway (AID 651751; call rule not given here); details: rPXR reporter cells, luciferase (One-Glo), 24 h
# Chain of Nuclear receptor subfamily 1 group I member 2 (Rattus norvegicus) (Q9R1A7 whole entry, looked up): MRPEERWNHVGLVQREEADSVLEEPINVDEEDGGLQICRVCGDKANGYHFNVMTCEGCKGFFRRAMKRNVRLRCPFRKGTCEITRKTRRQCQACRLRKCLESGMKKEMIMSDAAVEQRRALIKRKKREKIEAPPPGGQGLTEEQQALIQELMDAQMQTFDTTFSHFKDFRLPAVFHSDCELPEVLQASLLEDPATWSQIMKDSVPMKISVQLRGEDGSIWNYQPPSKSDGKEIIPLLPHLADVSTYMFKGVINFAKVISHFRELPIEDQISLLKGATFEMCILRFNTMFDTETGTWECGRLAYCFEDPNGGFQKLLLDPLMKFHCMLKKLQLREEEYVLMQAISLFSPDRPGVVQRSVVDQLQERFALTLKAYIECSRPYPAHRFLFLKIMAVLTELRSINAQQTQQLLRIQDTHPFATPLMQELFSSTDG
# [32] = qHTS assay for small molecule activators of the human pregnane X receptor (PXR) signaling pathway (AID 720659; call rule not given here)
structure (smiles),measurement,setting,value
CCCCCCCCCCCCCc1ccccc1,activation,[1],-1.99% (inactive)
same,Potency,[2],inactive
same,Potency,[3],inactive
same,Potency,[4],inactive
same,Potency,[5],inactive
same,Potency,[6],inactive
CC(C)Cn1c(=O)n(C)c(=O)c2[nH]cnc21,outcome,[7],inactive
same,outcome,[8],inactive
same,outcome,[9],inactive
same,Potency,[3],inactive
same,Potency,[4],inactive
same,Potency,[5],inactive
same,Potency,[6],inactive
CN=C(N)NCCC[C@H](N)C(=O)O,outcome,[8],inactive
same,outcome,[9],inactive
same,Potency,[3],inactive
same,Potency,[4],inactive
same,Potency,[5],inactive
same,Potency,[6],inactive
Cc1ccc(C)c2ccccc12,activation,[10],26.3% (inactive)
same,outcome,[11],inactive
same,Potency,[12],inactive
same,activation,[1],-1.23% (inactive)
same,Potency,[2],inactive
same,max response,[13],22.6%
same,outcome,[14],inactive
same,outcome,[15],inactive
same,outcome,[16],inactive
same,Potency,[17],inactive
same,max response,[18],-18.4%
same,outcome,[19],inactive
same,Potency,[20],inactive
same,max response,[21],-5.36%
same,max response,[22],3.54% (inactive)
same,activity change % (negative = inhibition),[23],-0.662% (inactive)
same,Potency,[24],inactive
same,activation,[25],1.38% (inactive)
same,max response,[26],-1.64% (inactive)
same,Potency,[27],inactive
same,max response,[28],-14.6% (inactive)
same,max response,[29],-1.65% (inactive)
same,outcome,[30],inactive
same,Potency,[3],inactive
same,Potency,[4],inactive
same,Potency,[5],inactive
same,Potency,[6],inactive
same,max response,[31],-3.33% (inactive)
same,outcome,[32],inactive
